From the supplement of paper PMC3334620 come the findings set out here.

Whole data set: some 33,000 sequences, median “E-score (-0.5 to 0.5)” near -0.012, cut for the highest 2% near 0.29. Many of the other results were omitted from the sample, so the highest values are more common in it than they were.

For the assay, the target named is T1, Ybr033w (UniProt P38073).
T1 sequence: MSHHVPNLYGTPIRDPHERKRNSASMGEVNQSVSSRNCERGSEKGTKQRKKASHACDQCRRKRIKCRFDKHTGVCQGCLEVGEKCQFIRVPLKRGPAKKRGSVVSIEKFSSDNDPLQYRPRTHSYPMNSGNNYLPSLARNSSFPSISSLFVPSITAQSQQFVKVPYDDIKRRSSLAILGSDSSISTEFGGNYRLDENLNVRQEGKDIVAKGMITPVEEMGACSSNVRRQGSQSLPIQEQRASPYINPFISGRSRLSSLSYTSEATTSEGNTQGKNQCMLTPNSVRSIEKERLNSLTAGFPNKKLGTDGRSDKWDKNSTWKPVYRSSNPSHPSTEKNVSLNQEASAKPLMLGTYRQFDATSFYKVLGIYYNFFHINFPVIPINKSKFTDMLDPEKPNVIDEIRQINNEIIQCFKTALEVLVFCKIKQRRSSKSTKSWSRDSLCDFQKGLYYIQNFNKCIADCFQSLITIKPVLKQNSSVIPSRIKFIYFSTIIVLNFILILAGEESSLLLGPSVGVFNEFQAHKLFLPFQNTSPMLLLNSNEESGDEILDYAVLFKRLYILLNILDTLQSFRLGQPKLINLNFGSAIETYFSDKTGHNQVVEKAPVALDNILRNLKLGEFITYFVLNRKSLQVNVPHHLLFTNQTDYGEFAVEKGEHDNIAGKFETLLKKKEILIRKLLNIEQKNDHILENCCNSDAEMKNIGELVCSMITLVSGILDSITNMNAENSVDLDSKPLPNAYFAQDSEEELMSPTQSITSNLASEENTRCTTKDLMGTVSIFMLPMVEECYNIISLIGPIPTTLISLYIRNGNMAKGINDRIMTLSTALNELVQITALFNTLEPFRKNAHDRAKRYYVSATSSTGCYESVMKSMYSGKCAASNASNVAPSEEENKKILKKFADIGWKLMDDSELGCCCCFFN
Put plainly: PBM E-score (8-mer binding enrichment) (E-score (-0.5 to 0.5)); higher = stronger / more preferred TF binding. The conditions noted are these: protein concentration: 200 nM; construct: GST-full length. The protocol:
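Universal 'all 10-mer' protein binding microarrays (Agilent AMADID 015681) probed with GST-tagged S. cerevisiae TFs (full-length or DBD) made by in vitro transcription/translation (PURExpress), about 100-200 nM. Bound TF was detected with fluorescent anti-GST. Each ungapped 8-mer (which stands for itself and its reverse complement) is scored by the PBM enrichment score (E-score), a modified Wilcoxon-Mann-Whitney statistic from -0.5 to +0.5, computed with the Universal PBM Analysis Suite. Scale: above 0.35 generally sequence-specific binding.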
Take TGATACCA: the “PBM E-score” value is 0.092.

With GAATTAAA, the “PBM E-score” value turned out to be 0.149.

As for TAAATACA, the “PBM E-score” value came out at 0.229.

In the case of AGTTGTTC, the “PBM E-score” value is 0.337.

On to CTAATAAC, for which the “PBM E-score” value was 0.216.

With TTGGAAAA, the “PBM E-score” value worked out at 0.298.

GGAACAAA: the “PBM E-score” value amounted to 0.45.

AAAAAATC: the “PBM E-score” value is 0.248.

Regarding AGATTATG, the “PBM E-score” value is 0.148.

Regarding ATAATAGA, the “PBM E-score” value is 0.223.

On to AAGCCCTA, for which the “PBM E-score” value came to -0.124.

Turning to AAAAATCC, the “PBM E-score” value stood at 0.287.

Take AATAAAAA: the “PBM E-score” value amounted to 0.252.

As to GGAAAAGA, the “PBM E-score” value was 0.0452.

Regarding ATATCCAC, the “PBM E-score” value was determined as 0.145.

On to CATTTCGG, for which the “PBM E-score” value came to -0.0324.

CGGGATTC: the “PBM E-score” value stood at -0.0497.

AAATATTT: the “PBM E-score” value is 0.357.

ACTTTATG: the “PBM E-score” value is 0.132.

With GGATTAAA, the “PBM E-score” value worked out at 0.341.

For CCACAAAC, the “PBM E-score” value was determined as 0.077.

As for AACCTGCC, the “PBM E-score” value was -0.0858.

With ATAAACAA, the “PBM E-score” value came out at 0.326.

Take ACATATTA: the “PBM E-score” value came out at 0.349.

Regarding GAAAGTAC, the “PBM E-score” value was 0.0791.

Regarding GGCTGAGA, the “PBM E-score” value was found to be -0.171.

For the sequence CCTCCTAC, the “PBM E-score” value was -0.107.

In the case of AGATAAAC, the “PBM E-score” value was 0.216.

As for TCTCAAAA, the “PBM E-score” value is 0.143.

As for ATCTATTA, the “PBM E-score” value was determined as 0.327.

Regarding ATATTGAG, the “PBM E-score” value was found to be 0.259.

TGGATCCA: the “PBM E-score” value was determined as -0.0233.

Turning to CAAGAGGC, the “PBM E-score” value worked out at -0.144.

With GTCGGCCA, the “PBM E-score” value amounted to -0.277.

ACCATGAC: the “PBM E-score” value was found to be -0.0754.

Take GCTAATTA: the “PBM E-score” value came to 0.175.

Regarding ATGAACTA, the “PBM E-score” value was 0.303.

Turning to CGGGGCGA, the “PBM E-score” value came out at -0.145.

Consider ACCAAAAT, for which the “PBM E-score” value is 0.111.

On to CAGGAACC, for which the “PBM E-score” value is -0.122.

As for CAGTGCCG, the “PBM E-score” value is -0.105.

CATATCAG: the “PBM E-score” value was 0.0658.

In the case of TATTTCGA, the “PBM E-score” value is 0.357.

Regarding CTAAAGAA, the “PBM E-score” value was 0.0669.

As to AATAACAC, the “PBM E-score” value stood at 0.222.

Regarding TATTCCGA, the “PBM E-score” value turned out to be 0.398.

Regarding CCCATCCA, the “PBM E-score” value was -0.158.

For the sequence TAAACTGA, the “PBM E-score” value amounted to 0.136.

Consider AAGCAACA, for which the “PBM E-score” value came out at 0.117.

With ATAGCCAT, the “PBM E-score” value was found to be 0.0973.

For the sequence AGCCAATA, the “PBM E-score” value was -0.0344.

Consider AATCCTAA, for which the “PBM E-score” value came out at 0.0561.

For GTGGATTA, the “PBM E-score” value was 0.164.

Consider CAGTTATC, for which the “PBM E-score” value turned out to be -0.0111.

Regarding AATCTTCT, the “PBM E-score” value is 0.132.

Take CCGGAACG: the “PBM E-score” value amounted to -0.0381.

With ATCGTTTA, the “PBM E-score” value came to 0.307.

With AAAAATTA, the “PBM E-score” value was determined as 0.302.

In the case of ATAACGAA, the “PBM E-score” value is 0.229.

For the sequence GTTCGAGA, the “PBM E-score” value was -0.0752.

Turning to CGAAGCGA, the “PBM E-score” value is -0.0591.

Regarding GCGGACTA, the “PBM E-score” value amounted to -0.0323.

With CAATATCA, the “PBM E-score” value is 0.171.

With GTGATTAA, the “PBM E-score” value came to 0.291.

Take AATCTATA: the “PBM E-score” value stood at 0.297.

AGCCACCA: the “PBM E-score” value turned out to be 0.0237.

On to GAGGAACA, for which the “PBM E-score” value came to 0.171.

For the sequence AACAACTC, the “PBM E-score” value turned out to be 0.0616.

As to AGTATATC, the “PBM E-score” value is 0.213.

As for ATATTGAT, the “PBM E-score” value stood at 0.39.

For the sequence GTTGTCCA, the “PBM E-score” value was 0.00858.

As for GCGCGAGC, the “PBM E-score” value is -0.21.

Consider GCATTAAA, for which the “PBM E-score” value is 0.147.

AGATTAAG: the “PBM E-score” value stood at 0.214.

Consider CACTGGGA, for which the “PBM E-score” value amounted to -0.0293.

With GATAAAGA, the “PBM E-score” value is 0.154.

In the case of CTTTAGGC, the “PBM E-score” value amounted to -0.0153.

Consider CCAGCGAC, for which the “PBM E-score” value is -0.116.

With CTACAAAG, the “PBM E-score” value worked out at 0.0965.

Take ATATTAAG: the “PBM E-score” value is 0.285.

As for ATTTCTCA, the “PBM E-score” value was 0.192.

Consider ATTTTATG, for which the “PBM E-score” value is 0.186.

Consider CAAATCCA, for which the “PBM E-score” value is 0.0838.

For ATGCCATG, the “PBM E-score” value was determined as -0.0545.

Turning to GACATATA, the “PBM E-score” value is 0.185.

For CATTGGGC, the “PBM E-score” value was -0.222.

With AGCAAAAA, the “PBM E-score” value amounted to 0.319.

As to ATTGGCTA, the “PBM E-score” value was 0.117.

As for AACCAAAT, the “PBM E-score” value is 0.228.

For the sequence AAAATTAG, the “PBM E-score” value is 0.179.

For ATCTTGCA, the “PBM E-score” value amounted to 0.294.

GAGACCAA: the “PBM E-score” value was 0.0622.

GAATCACC: the “PBM E-score” value is 0.136.

On to GTTAAGGA, for which the “PBM E-score” value came out at 0.121.

GGGATATA: the “PBM E-score” value was 0.158.

Turning to TAACCAAA, the “PBM E-score” value was 0.186.

In the case of CGAACATA, the “PBM E-score” value was found to be 0.2.

For ACTTAGCA, the “PBM E-score” value turned out to be 0.00122.

Consider AATTAAAG, for which the “PBM E-score” value stood at 0.217.

In the case of CACCAACC, the “PBM E-score” value was found to be -0.105.

With CTCAAGTA, the “PBM E-score” value turned out to be 0.0799.

AATTAAAA: the “PBM E-score” value is 0.112.

In the case of GATTATCC, the “PBM E-score” value amounted to 0.396.

Consider GTTAGTTA, for which the “PBM E-score” value was 0.262.

As for GATTTCCC, the “PBM E-score” value is 0.0546.

On to GCAAAATA, for which the “PBM E-score” value was 0.287.

As for AATCGAAG, the “PBM E-score” value is 0.108.

On to ACCGGCCA, for which the “PBM E-score” value is -0.314.

Take GGAAATAA: the “PBM E-score” value stood at 0.284.
